Test results taken from ChEMBL document CHEMBL4888484, “Replenishing the malaria drug discovery pipeline: Screening and hit evaluation of the MMV Hit Generation Library 1 (HGL1) against asexual blood stage Plasmodium falciparum ,using a nano luciferase reporter read-out” (2022).
Screen size: about 150,000 compounds; about 540 (0.36%) showed an effect of 50% or more. This excerpt belongs to a sample that is enriched for strong results.

These molecules were tested on Plasmodium falciparum (assay: Primary screen in NF54 nanoGlo assay, in single point, at 2uM, 72h; a lower Z score goes with more inhibition). Settings: timepoint 72 hour.
Assay type: functional, Erythrocyte
In the case of `C=CCOCC(O)CN(Cc1c(-c2ccccc2)noc1N1CCCCC1C)CC1CCCO1` (stereo not drawn), the “% Inhibition” value is reported as 30% and the Z score is reported as -0.88.
With `COc1ccc2c(c1)C1(CC1)CN(C(=O)Nc1ccnnc1C)C2` the “% Inhibition” value was -11% and the Z score was 2.25.
In the case of `CC(C)N(CC1CCC1)C(=O)NC1CCC(Oc2cnccn2)CC1` (stereo not drawn), the “% Inhibition” value is reported as 29% and the Z score is reported as -3.26.
In the case of `Cc1ccc(-c2ccc(C(=O)Nc3cccnc3)o2)cc1Cl`, the “% Inhibition” value is reported as -2% and the Z score is reported as 0.25.
In the case of `Cn1nc(-c2nc(-c3cccc(F)c3)no2)c2c1CCN(C(=O)c1ccccn1)C2`, the “% Inhibition” value is reported as 12% and the Z score is reported as -1.38.
In the case of `CC1CC(NCCc2cc(F)cc3c2OCOC3)CN1C1CC1` (stereo not drawn), the “% Inhibition” value is reported as -5% and the Z score is reported as 0.45.
For `C1=Cn2nc(/C=C/c3c[nH]c4ccccc34)nc2-c2ccccc2O1`, the “% Inhibition” value was -30% and the Z score was 3.55.
With `Nc1ccc(F)cc1NC(=O)c1coc(-c2ccccc2)n1` the “% Inhibition” value was -10% and the Z score was 1.7.
`CN(C)c1ccc(C(=O)Nc2ccccc2-c2cn3c(n2)CCCC3)nn1` was tested, and the “% Inhibition” value was -10% and the Z score was 1.93.
With `Nc1c(S(=O)(=O)c2ccc(Cl)cc2)c2nc3ccccc3nc2n1Cc1ccc(F)cc1` the “% Inhibition” value was -2% and the Z score was 0.21.
In the case of `N#CCc1ncc(CCN2C(=O)c3ccccc3C2=O)s1`, the “% Inhibition” value is reported as 51% and the Z score is reported as -6.59.
`C[n+]1ccccc1/C=C/c1c[nH]c2ccccc12` was tested, and the “% Inhibition” value was 91% and the Z score was -8.06.
For `Cc1ccc(NC(=O)Cn2cc(S(=O)(=O)N3CCCCCC3)ccc2=O)c(C)c1`, the “% Inhibition” value was -2% and the Z score was 0.3.
With `Nc1nc(N2CCN(c3ccc(F)c(Cl)c3)CC2)cc([C@H]2C[C@@H](N)C2)n1` the “% Inhibition” value was 49% and the Z score was -3.16.
In the case of `COc1cccc(OC)c1-c1cncc(C(=O)NCC2CC2)c1`, the “% Inhibition” value is reported as -9% and the Z score is reported as 1.48.
In the case of `COc1cc(C=C(C(=O)Nc2ccccc2F)C(=O)Nc2ccccc2F)ccc1OCC(=O)Nc1cccc(C(F)(F)F)c1`, the “% Inhibition” value is reported as 80% and the Z score is reported as 1.63.
With `Cc1noc(C)c1CC(=O)N1CCCCCC1` the “% Inhibition” value was -23% and the Z score was 2.1.
For `O=C(COC[C@H]1CCCCO1)NC(C1CC1)C1CC1`, the “% Inhibition” value was -8% and the Z score was 1.05.
`O=C(c1cncc(N2CCOCC2)c1)N1CCn2c1nc1ccccc12` was tested, and the “% Inhibition” value was -9% and the Z score was 1.5.
In the case of `O=C(NCC1CC1)c1ccc2[nH]c3c(c2c1)CCCCC3`, the “% Inhibition” value is reported as -12% and the Z score is reported as 1.65.
In the case of `CN1CCC[C@@H]1CCNC(=O)c1ccc2nc(-c3ccc(F)cc3)cn2c1`, the “% Inhibition” value is reported as 8% and the Z score is reported as -1.12.
In the case of `NC(=NCc1csc2ccccc12)N1CCN(c2nccs2)CC1`, the “% Inhibition” value is reported as 5% and the Z score is reported as -0.56.
With `C[C@@H](CNc1nc(-c2ccccc2)nc2nc(-c3ccc(Cl)cc3)oc12)N1CCCCC1` the “% Inhibition” value was 79% and the Z score was -10.9.
`c1ccc2c[n+](Cc3ccc4ccccc4n3)ccc2c1` was tested, and the “% Inhibition” value was 59% and the Z score was -7.39.
In the case of `CCC(=O)N(Cc1cccc(F)c1)c1ccc(CC(=O)NCCN2CCCC2)cc1`, the “% Inhibition” value is reported as -2% and the Z score is reported as 0.24.
In the case of `O=C(c1nnn(-c2ccccc2Cl)c1-c1cccnc1)N1CCC(Cc2ccccc2)CC1`, the “% Inhibition” value is reported as 40% and the Z score is reported as -5.19.
For `CCNC(=O)N1CCN(c2ccc(-c3noc(C(F)(F)F)n3)cn2)CC1`, the “% Inhibition” value was 12% and the Z score was -1.6.
For `CCS(=O)(=O)C1CCN(Cc2cn(-c3ccc(F)c(Cl)c3)nn2)CC1`, the “% Inhibition” value was 8% and the Z score was -0.85.
In the case of `CCOc1ccc(Cl)cc1-c1cc(C)n[nH]c1=O`, the “% Inhibition” value is reported as -8% and the Z score is reported as 1.52.
With `Clc1cccc(OC2CN(C[C@@H]3CCCN4CCCC[C@H]34)C2)c1` the “% Inhibition” value was 3% and the Z score was -0.42.
In the case of `CN(C)c1ccc(NC(=O)CCCc2ccc3[nH]c(=O)[nH]c3c2)nc1`, the “% Inhibition” value is reported as 0% and the Z score is reported as 0.04.
With `FC(F)(F)[C@H]1CCCN(c2nc(-c3cccnc3)nc3ccccc23)C1` the “% Inhibition” value was 8% and the Z score was -0.64.
For `COc1cccc(CNC(=O)c2cnn3c4c(cnc23)C[C@@H](C)CC4)c1`, the “% Inhibition” value was 0% and the Z score was 0.03.
`Cn1c(=O)c2c(-c3ccc(Br)cc3)n(-c3ccccn3)cc2n(C)c1=O` was tested, and the “% Inhibition” value was -5% and the Z score was 0.83.
`C#CCCCCC(=O)Nc1ccc(C#N)cn1` was tested, and the “% Inhibition” value was 4% and the Z score was -0.84.
In the case of `CC[C@H](C)NC(=O)COc1ccc(Cl)cc1C(N)=O`, the “% Inhibition” value is reported as -8% and the Z score is reported as 0.84.
For `CCOc1cccc(C(=O)N[C@H]2CCN(Cc3ccccn3)C[C@@H]2O)c1`, the “% Inhibition” value was 2% and the Z score was -0.4.
In the case of `Cc1nn(-c2ccccc2Cl)c(O)c1C(c1ccsc1)c1c(C)nn(-c2ccccc2Cl)c1O`, the “% Inhibition” value is reported as 6% and the Z score is reported as -0.74.
For `Cc1cc(OC[C@@H](O)CNC(C)(C)CC(C)(C)C)cc(C)c1Cl`, the “% Inhibition” value was 51% and the Z score was -6.83.
`O=C(c1ccc2c(c1)OCO2)N1CCn2c1nc1ccccc12` was tested, and the “% Inhibition” value was 72% and the Z score was -0.31.
With `Cn1cnc2c1CCN(C[C@H](O)c1ccccc1Cl)C2` the “% Inhibition” value was 0% and the Z score was 0.04.
With `CC1CCN(Cn2c(=S)sc3ccccc32)CC1` the “% Inhibition” value was -4% and the Z score was 0.63.
For `O=C(CNC(=O)c1ccc(C(F)(F)F)cc1)Nc1cnc2c(c1)COCC2`, the “% Inhibition” value was 34% and the Z score was -4.64.
For `O=C(Nc1cccc2c1CCCC2)c1cccc(S(=O)(=O)N2CCCCC2)c1`, the “% Inhibition” value was -16% and the Z score was 1.73.
With `CC(C)c1cc(CN(Cc2cc(C(C)C)c(O)c(C(C)C)c2)C2CCCCC2)cc(C(C)C)c1O` the “% Inhibition” value was 95% and the Z score was -12.83.
In the case of `Nc1nc(N2CCN(Cc3ccc(F)cc3)CC2)cc([C@H]2C[C@@H](N)C2)n1`, the “% Inhibition” value is reported as 16% and the Z score is reported as -2.35.
With `C=CCN1C(=O)OC(C)(CCC=C(C)C)C1(C)O` (stereo not drawn) the “% Inhibition” value was 76% and the Z score was -1.64.
`C[C@H]1C(=O)N(C)C[C@@H](COc2ccccc2)N1C(=O)C1CCOCC1` was tested, and the “% Inhibition” value was -7% and the Z score was 0.87.
In the case of `Nc1ccc(C2(c3ccc(N)cc3)c3ccccc3C(=O)c3ccccc32)cc1`, the “% Inhibition” value is reported as 18% and the Z score is reported as -2.61.
With `Cc1cc(N2CCC(C)CC2)nc2ccc(NC(=O)c3cccnc3)cc12` the “% Inhibition” value was 18% and the Z score was -2.1.
For `CCCCc1ccc(-n2c(NS(=O)(=O)c3ccc(Cl)cc3)c(S(=O)(=O)c3ccc(C)cc3)c3nc4ccccc4nc32)cc1`, the “% Inhibition” value was 4% and the Z score was -0.41.
`Cc1ccccc1C(=O)Cc1ncc[nH]1` was tested, and the “% Inhibition” value was 87% and the Z score was -5.77.
With `Cc1ccc(N(C)C(C)C)c(C(=O)NC[C@H]2CCC3(CCOCC3)O2)c1` the “% Inhibition” value was -1% and the Z score was 0.19.
For `COCCNC(=O)[C@@H](C)[C@@H]1CC[C@@]2(C)CC[C@H](NC(=O)CC(C)(C)C)[C@@H](C)[C@@H]2[C@H]1O`, the “% Inhibition” value was 31% and the Z score was -3.58.
In the case of `CCc1ncc(CN2CCC[C@H](NC(=O)CN3CCOC3=O)CC2)cn1`, the “% Inhibition” value is reported as 9% and the Z score is reported as -1.74.
In the case of `O=c1[nH]c2ccsc2c(=O)n1CCc1ccccc1`, the “% Inhibition” value is reported as 33% and the Z score is reported as -4.74.
`c1nc(CCNC[C@@H]2CCCN3CCCC[C@H]23)c[nH]1` was tested, and the “% Inhibition” value was -15% and the Z score was 2.93.
With `CCc1cc(=O)[nH]c(-n2nc(C3CC3)cc2NC(=O)C2CCCCC2)n1` the “% Inhibition” value was 86% and the Z score was -14.68.
With `Cc1cc(-c2cc(O)cc(CC[C@H]3CCCCN3)c2)ccn1` the “% Inhibition” value was 84% and the Z score was -8.44.
`CN1CCCN(c2nc(C(F)(F)F)nc3cc4c(cc23)OCO4)CC1` was tested, and the “% Inhibition” value was -8% and the Z score was 1.28.
With `CCn1cc(C(=O)O)c(=O)c2cc(F)c(N3CCN(S(=O)(=O)c4ccccc4)CC3)cc21` the “% Inhibition” value was 34% and the Z score was 0.66.
For `CCc1cc(-c2cccc(C(=O)N3C[C@@H]4CC[C@H](C3)C(=O)N4)c2)nc(C)n1`, the “% Inhibition” value was -4% and the Z score was 0.67.
For `C[C@H](Nc1ncc(C(F)(F)F)cc1Cl)C(N)=O`, the “% Inhibition” value was -10% and the Z score was 1.96.
`O=C(Cn1cc(-c2ccccc2)ncc1=O)NC[C@@H]1CCCN2CCCC[C@H]12` was tested, and the “% Inhibition” value was -8% and the Z score was 0.97.
In the case of `COc1ccc(-c2nn3c(N4CCN(C)CC4)cc(C)nc3c2C)cc1OC`, the “% Inhibition” value is reported as -11% and the Z score is reported as 2.19.
`O=C(Nc1cccnc1O)c1nc(C2CC2)n(-c2ccccc2)n1` was tested, and the “% Inhibition” value was 33% and the Z score was -3.76.
In the case of `CCn1ccc(CNCCNc2ccncc2C)n1`, the “% Inhibition” value is reported as -3% and the Z score is reported as 0.68.
`O=C1C[C@]2(CC2(c2ccccc2)c2ccccc2)C(=O)N1c1cccc(Br)c1` was tested, and the “% Inhibition” value was 19% and the Z score was -3.6.
`C#CCNC(=O)c1ccc(N[C@@H](C)COC)nc1` was tested, and the “% Inhibition” value was -9% and the Z score was 1.46.
With `Cn1c(COc2ccccc2C(N)=O)nnc1-c1ccc(Cl)cc1` the “% Inhibition” value was 3% and the Z score was -0.35.
`CC(=O)NC[C@H]1CN(c2ccnc(C(C)(C)C)n2)CCO1` was tested, and the “% Inhibition” value was -12% and the Z score was 1.4.
For `O=C(O)c1cc(NS(=O)(=O)c2cc(F)ccc2F)ccc1N1CCCCCC1`, the “% Inhibition” value was -4% and the Z score was 0.67.
In the case of `CCN(C)C1(CNC(=O)c2ccc(-c3cnccn3)cc2)CCCC1`, the “% Inhibition” value is reported as -14% and the Z score is reported as 2.04.
In the case of `c1ccc(-c2nnc(-c3cccnc3NCc3cccs3)o2)cc1`, the “% Inhibition” value is reported as -5% and the Z score is reported as 0.8.
`COc1cccc(-c2nc(C)c(C(=O)NCc3nnc4ccccn34)s2)c1` was tested, and the “% Inhibition” value was -3% and the Z score was 0.36.
With `COCCCn1c(NS(=O)(=O)c2ccc3ccccc3c2)c(S(=O)(=O)c2ccc(C)cc2)c2nc3ccccc3nc21` the “% Inhibition” value was 57% and the Z score was -8.33.
With `O=C(COc1ccc(Br)cc1F)N[C@@H](C(=O)O)c1ccc(F)c(F)c1` the “% Inhibition” value was -17% and the Z score was 2.1.
`COc1cc(-c2cc(-c3cccnc3)c3c(ccc4ccccc43)n2)cc(Cl)c1O` was tested, and the “% Inhibition” value was 18% and the Z score was -2.48.
With `Clc1ccc(C[n+]2ccc(-c3nc4ccccc4o3)cc2)c(Cl)c1` the “% Inhibition” value was 79% and the Z score was -11.4.
